KB-3-1 tox = kills parental KB-3-1 adenocarcinoma cells; KB-3-1 viability, CellTiter-Glo ATP luminescence, 72 h; Potency, µM (titrated, usually from 46.1 µM), usual class: cytotoxic; 1.4% of 400,000 active; AID 1347075; note: nearly all actives have a fitted effect of over 60% in size
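KB-3-1 parental drug-naive adenocarcinoma cells in DMEM/10% FBS, incubated 72 h at 37 C with pin-transferred compounds across a concentration series. Viability by CellTiter-Glo luminescence; concentration-response curves fitted after normalization.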
HT1080 IDH1KD tx = HT-1080 IDH1 knockdown cell toxicity (counter line). Potency, µM (titrated, usually from 46.1 µM), actives largely listed as cytotoxic. HT-1080 IDH1 knockdown viability, ATP luminescence, 48 h. 2% of 360,000 active
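Assay cells: HT-1080 with IDH1 knockdown, 750 per well, RPMI/5% FBS. Exposure: 48 h at 37 °C following 2 h pre-incubation. Read: CellTiter-Glo luminescence; fitted concentration-response, curve class assigned.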
HT1080NT lethal = kills 2HG-producing HT-1080-NT fibrosarcoma cells; AID 686970; HT-1080-NT fibrosarcoma viability, CellTiter-Glo ATP luminescence, 48 h; 1.6% of 360,000 active; Potency, µM (top dose mostly 46.1 µM), actives largely listed as cytotoxic;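 note: NT is the 2HG producing partner of a matched IDH1 knockdown line; nearly all actives have a fitted effect of over 55% in size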
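Viability of the 2HG-overproducing fibrosarcoma line after 48 hours of compound exposure at 37 degrees C was determined by luminescence with CellTiter-Glo, and concentration-effect curves were then fitted and categorized.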
KB-V1 MDR tox = KB-V1 MDR subline cytotoxicity; KB-V1 MDR cells viability, CellTiter-Glo, 72 h; Potency, µM (highest dose often 46.1 µM), actives largely listed as cytotoxic; 3.4% of 400,000 active; AID 1347076; note: nearly all actives have a fitted effect of over 60% in size
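Readout: CellTiter-Glo luminescence, 10 min after addition. Cells: KB-V1 MDR subline, 72 h at 37 degrees C with compound. Analysis: corrected, normalized data fitted to concentration-effect curves.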
SW480 rerep = induces DNA re-replication in SW480 colon adenocarcinoma cells; AID 624297; SW480 DNA re-replication, Hoechst DNA content imaging, 48 h; 1.8% of 340,000 active; Potency, µM (series often up to 46.1 µM), hits mostly activators; note: nearly all actives have a fitted effect of over 55% in size
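First, 250 cells per well were seeded. Next, compound or vehicle (23 nL) was pinned in, plates sat 48 hr at 37 C. Finally Hoechst was added for 40 min before fluorescence scanning.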
MCF10A rereplic = inducers of DNA re-replication in MCF 10A breast cells | MCF 10A DNA re-replication, Hoechst nuclear intensity, 48 h | Potency, µM (titrated, usually from 46.1 µM), usual class: activators | 2.9% of 350,000 active | AID 624296; note: nearly all actives have a fitted effect of over 50% in size
Each line names hits and unclear results; the compound was inactive in the other large screens. The list is not random: actives were taken first. Their share in the collection is about 8%. Calls come from the whole dose curve; as a rule, active = well fitted curve in the direction sought with a large enough effect; inconclusive = small, poorly fitted or top-dose-only effect, or another doubt; inactive = no such curve, though single readings can be large; an effect the other way counts as inactive or inconclusive.

Cc1[nH]c2ccccc2c1C(C#N)(C#N)C1C(=O)c2ccccc2C1=O	HT1080 IDH1KD tx 25.9µM, HT1080NT lethal 18.4µM, MCF10A rereplic inconclusive
COc1ccc(C2c3ccc4ccccc4c3Oc3ncn(CCCN(C)C)c(=N)c32)cc1 (centres undefined)	KB-3-1 tox inconclusive, HT1080 IDH1KD tx inconclusive, HT1080NT lethal 18µM, KB-V1 MDR tox inconclusive, SW480 rerep 12µM, MCF10A rereplic 21µM
COC(=O)Cc1ccc(NC(=O)c2ccc(C(C)(C)C)cc2)cc1	KB-3-1 tox inconclusive, KB-V1 MDR tox inconclusive
CCOC(=O)c1c(NC(=O)/C=C/c2ccc3c(c2)OCO3)sc(C)c1CC	KB-3-1 tox 21µM, MCF10A rereplic 8.2µM
CCOc1ccc(CNS(=O)(=O)c2ccc(-c3coc(C)n3)cc2)cc1OC	KB-3-1 tox inconclusive, KB-V1 MDR tox 23µM (no result: HT1080 IDH1KD tx, HT1080NT lethal, SW480 rerep, MCF10A rereplic)
COc1ccc(N2CCN(C(=O)c3cc(-c4ccc(F)cc4)[nH]c3C)CC2)cc1	none
Cc1ccc(-c2nc3ccccc3s2)cc1S(=O)(=O)N1CCCC1	HT1080 IDH1KD tx 10µM, MCF10A rereplic inconclusive
Cc1ccc(-n2c(SCC(=O)NCCN3C(=O)CSC3=O)nnc2-c2ccccc2)cc1	KB-V1 MDR tox inconclusive
CCc1ccc2[nH]c3nc(N/N=C/c4cccc(O)c4)nnc3c2c1	KB-3-1 tox inconclusive, HT1080 IDH1KD tx 9.2µM, HT1080NT lethal inconclusive, MCF10A rereplic inconclusive
COc1ccc2c(c1)OC[C@H]1[C@H]2N2C(=O)c3cc(OC)ccc3NC(=O)[C@@]2(C)[C@H]1c1ccccc1	HT1080 IDH1KD tx inconclusive, HT1080NT lethal inconclusive, KB-V1 MDR tox inconclusive, SW480 rerep inconclusive, MCF10A rereplic 16µM
COc1ccc(C(=O)NCc2ccc3c(c2)OCO3)cc1S(=O)(=O)NCc1ccc(Cl)cc1	none
Cc1[nH]c2ccc(C(=O)OC(C)C(=O)NCc3ccccc3)cc2c1C (centres undefined)	KB-3-1 tox 16.4µM, HT1080 IDH1KD tx inconclusive, HT1080NT lethal inconclusive, KB-V1 MDR tox 16.4µM, SW480 rerep inconclusive, MCF10A rereplic 14.6µM
COc1ccc(C)cc1NC(=O)CO/N=C(\N)CC(=O)Nc1ccccc1OC	none
CO[C@H]1[C@H](O[C@H]2O[C@@H](C)[C@@H](O[C@@H]3C[C@](C)(O)[C@H](OC(=O)CC(C)C)[C@H](C)O3)[C@@H](N(C)C)[C@@H]2O)[C@@H](CC=O)C[C@@H](C)[C@@H](O)/C=C\C=C/C[C@@H](C)OC(=O)C[C@H]1OC(C)=O	none (no result: KB-3-1 tox, HT1080 IDH1KD tx, HT1080NT lethal, KB-V1 MDR tox)
O=C(CCCSc1nc2ccccc2[nH]1)NCc1ccccc1Cl	KB-V1 MDR tox 16.4µM (no result: SW480 rerep)
CCSc1nnc(-c2ccc(Cl)cc2)c2ccccc12	none
CCc1ccc(-n2cc(-c3ccc(F)cc3)[n+]3c2SCCC3)cc1	KB-3-1 tox 9.2µM, HT1080 IDH1KD tx inconclusive, HT1080NT lethal inconclusive
CCCCOc1ccc(NC(=O)CN2CCN(Cc3ccccc3)CC2)cc1	MCF10A rereplic inconclusive
Cc1[nH]c(-c2ccc(F)cc2)cc1C(=O)N1CCN(c2ccc(Cl)cc2)CC1	MCF10A rereplic 5.8µM
CCOc1ccc(NC(=O)C(Cc2ccccc2)N2C(=O)c3cccc4cccc(c34)C2=O)cc1 (centres undefined)	KB-3-1 tox inconclusive, KB-V1 MDR tox inconclusive, SW480 rerep 9.2µM, MCF10A rereplic 8.2µM
CCOC(=O)/C=C/C(=O)OCC(=O)Nc1ccc(Cl)cn1	MCF10A rereplic 20.6µM
CCC(C)C(=O)Nc1nccs1 (centres undefined)	SW480 rerep 1.5µM
CC(NC(=O)CN(c1cccc(C(F)(F)F)c1)S(=O)(=O)c1ccc(Cl)c([N+](=O)[O-])c1)c1ccccc1 (centres undefined)	KB-3-1 tox inconclusive, HT1080 IDH1KD tx 18µM, HT1080NT lethal 23µM, KB-V1 MDR tox inconclusive, SW480 rerep inconclusive, MCF10A rereplic inconclusive
CC(C(=O)OCC(=O)N(C)C1(C#N)CCCCC1)N1C(=O)c2ccccc2C1=O (centres undefined)	none
CCCS(=O)(=O)N1CCC(C(=O)NCCCOC)CC1	none
Cc1cc(C(=O)C(C)Sc2cccc[n+]2[O-])c(C)n1-c1ccc(Cl)cc1 (centres undefined)	KB-3-1 tox inconclusive, HT1080 IDH1KD tx 23.1µM, HT1080NT lethal inconclusive, KB-V1 MDR tox 20.6µM
Cc1cc(C)c2[nH]c(=O)c(CN(Cc3nnnn3C3CCCC3)C3CCCCC3)cc2c1	none
Cc1cccc(N2CCN(C(=O)c3ccc(Cl)c(S(=O)(=O)NCc4ccco4)c3)CC2)c1C	KB-3-1 tox 13µM, HT1080 IDH1KD tx 16µM, HT1080NT lethal inconclusive, KB-V1 MDR tox 13µM, SW480 rerep inconclusive, MCF10A rereplic 16µM
COc1ccccc1C(=O)O/N=C(/c1ccncc1)c1ccc([N+](=O)[O-])cc1	none
CC(C)COc1ccc(CSCCNC(=S)Nc2ccccc2)cc1	HT1080 IDH1KD tx inconclusive, HT1080NT lethal inconclusive, KB-V1 MDR tox 25.9µM, SW480 rerep inconclusive, MCF10A rereplic inconclusive
Cc1ccccc1C(=O)NNC1=NCCC1	none
O=C(CCS(=O)(=O)Cc1ccccc1)Nc1nncs1	SW480 rerep 21µM, MCF10A rereplic inconclusive
Cc1ccc(C)c(NS(=O)(=O)c2ccc(-c3cnc(C4CC4)o3)cc2)c1	KB-3-1 tox inconclusive, HT1080 IDH1KD tx 0.16µM, HT1080NT lethal 0.1µM, KB-V1 MDR tox 0.33µM, SW480 rerep inconclusive, MCF10A rereplic inconclusive
O=C(NCCCn1ccnc1)c1ccc(N2CCCCCC2)c([N+](=O)[O-])c1	HT1080 IDH1KD tx 5.8µM, HT1080NT lethal 23.1µM, SW480 rerep inconclusive, MCF10A rereplic inconclusive
O=C(c1ccc(Cl)cc1)N1CCN(c2ccc(F)cc2)CC1	KB-V1 MDR tox 16.4µM
Cc1ccc(C)c(OCCC(=O)OCC(=O)N2c3ccccc3NC(=O)C2(C)C)c1	none
CCOc1ccc(-c2noc(-c3ccncc3)n2)cc1OCC	none
CC1(c2nnc(-c3cccc(Cl)c3)o2)CC(c2cccc(F)c2)=NO1 (centres undefined)	KB-3-1 tox inconclusive
COC(=O)c1ccc(C)c(NC(=O)c2ccc(CN3CCc4ccccc4C3)cc2)c1	none
COc1ccc(-c2cc(NC(C)=O)c3ncc(-c4ccccc4)n3c2)cc1OC	HT1080NT lethal inconclusive (no result: SW480 rerep, MCF10A rereplic)
CCS(=O)(=O)N1CCC(C(=O)NCCc2ccc(C)cc2)CC1	none
O=C(CC1Sc2ccccc2NC1=O)Nc1ccccc1[N+](=O)[O-] (centres undefined)	KB-V1 MDR tox 16µM
O=C(NC1CCCCC1)C(c1ccco1)N(C(=O)C(F)(F)F)C1CC1 (centres undefined)	MCF10A rereplic inconclusive
Cn1nc(C(F)(F)F)c(/C=N/OC(=O)c2ccccc2)c1SCc1ccc(Cl)cc1	KB-V1 MDR tox 18.4µM, MCF10A rereplic inconclusive
CNS(=O)(=O)c1cccc(C(=O)OCC(=O)c2c(N)n(C)c(=O)n(C)c2=O)c1	none
C[C@@]12CCC3[C@@](CC[C@@H]4[C@](C)(C(=O)O)CCC[C@@]34C)(C[C@H]1O)C2 (some centres undefined)	none

Screens (PubChem BioAssay)
